FLuc modulator = qHTS profiling assay for firefly luciferase inhibitor/activator using purifed enzyme and Km concentrations of substrates (counterscreen for miR-21 project); Luciferin 4-monooxygenase (Photinus pyralis), P08659; purified FLuc, Km substrates, luminescence inhibition; Potency, µM (top dose mostly 57.5 µM), without a hit: at the top dose activity change, negative = inhibition, usual class: inhibitors; 360,000 tested, 6.9% active; AID 588342, 2011;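 note: plate controls were vehicle for no effect and reference inhibitor for full effect; nearly all actives have a fitted effect of over 55% in size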
Target sequence (P08659 whole entry, looked up): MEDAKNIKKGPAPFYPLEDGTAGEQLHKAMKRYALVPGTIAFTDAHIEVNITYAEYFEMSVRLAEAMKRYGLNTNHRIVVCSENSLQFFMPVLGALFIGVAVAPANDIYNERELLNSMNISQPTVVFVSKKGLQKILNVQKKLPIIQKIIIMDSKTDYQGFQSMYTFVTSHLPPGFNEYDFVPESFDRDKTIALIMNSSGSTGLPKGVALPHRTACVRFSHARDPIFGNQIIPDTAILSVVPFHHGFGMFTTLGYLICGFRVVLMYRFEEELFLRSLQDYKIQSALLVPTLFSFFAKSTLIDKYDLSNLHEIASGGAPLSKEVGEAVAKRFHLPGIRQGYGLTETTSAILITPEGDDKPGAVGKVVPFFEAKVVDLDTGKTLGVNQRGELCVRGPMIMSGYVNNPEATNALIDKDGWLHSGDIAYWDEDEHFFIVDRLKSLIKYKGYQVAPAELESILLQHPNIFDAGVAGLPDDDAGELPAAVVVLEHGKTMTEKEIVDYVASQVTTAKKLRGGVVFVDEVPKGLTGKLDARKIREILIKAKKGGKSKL
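Biochemical qHTS of compounds, final roughly 60 µM downward over six points, against 10 nM purified firefly luciferase using Km concentrations of substrates (10 uM D-luciferin, 10 uM ATP) in Tris acetate pH 7.5 buffer; luminescence output.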
NPC1 prom act = qHTS Assay for NPC1 Promoter Activators; 320,000 tested, 2.4% active; Huh7 NPC1 promoter luciferase reporter, 24 h; AID 485313, 2010; Potency, µM (highest dose often 9.22 µM), without a hit: top-dose activation, actives largely listed as activators; note: % of control where 0% means no effect; nearly all actives have a fitted effect of over 60% in size
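In 1536-well qHTS, Huh7 cells harboring an NPC1 promoter–luciferase construct received compound for 24 h; activation was quantified by luminescence following luciferase reagent addition.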
KinaseGlo FLuc = Counterscreen for Luciferase (Kinase-Glo TM) Inhibition; Kinase-Glo luciferase, ATP luminescence, 8 min; Potency, µM (highest dose often 38.3 µM), inactives show at the highest dose activity change, negative = inhibition, actives largely listed as inhibitors; 200,000 tested, 0.28% active; AID 1379, 2008; note: % is set by controls: 0 for no effect and ±100 for the full control effect; nearly all actives have a fitted effect of over 60% in size
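Compounds were added to a substrate mix at pH 7.2 (50 mM imidazole, 10 uM ATP, within the enzyme's linear range), followed by Kinase-Glo detection reagent; luminescence was measured after 8 minutes at ambient temperature.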
SMN2 splice enh = qHTS Assay for Enhancers of SMN2 Splice Variant Expression | HEK293 SMN2-luciferase splicing reporter, luminescence, 30-36 h | Potency, µM (top dose mostly 46.1 µM), without a hit: at the highest dose activity change, positive = activation, most hits filed as activators | 210,000 tested, 2.8% active | AID 1458, 2008; note: % of control where 0% means no effect; nearly all actives have a fitted effect of over 55% in size
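HEK293 cells carry an SMN2 […]–luciferase reporter in which exon 7 inclusion puts luciferase in frame. Cells were plated 10-12 h before compound addition, then incubated 30-36 h at 37C. ONE-Glo luminescence was read; sodium butyrate at 4.5 mM final served as control.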
ELG1 genotoxic = qHTS screen for small molecules that induce genotoxicity in human embryonic kidney (HEK293T) cells expressing luciferase-tagged ELG1. HEK293T ELG1-luciferase reporter, luminescence, 16 h. AID 504466, 2011. 330,000 tested, 1.3% active. Potency, µM (highest dose often 46 µM), for the others: at the top dose activity change, positive = activation, usual class: activators; note: % of control where 0% means no effect; nearly all actives have a fitted effect of over 60% in size
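Quantitative HTS format in 1536-well plates. HEK293T ELG1-luciferase reporter cells receive test compound and are incubated 16 hr at 37 °C, 5% CO2; ONE-Glo added, 30 min room temperature, then luminescence read.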
Rab9 prom act = qHTS Assay for Rab9 Promoter Activators; 320,000 tested, 2.8% active; Potency, µM (doses to about 9.22 µM), for inactives: top-dose activation, negative = inhibition, most hits filed as activators; AID 485297, 2010; Huh7 Rab9 promoter-luciferase reporter, luminescence, 24 h; note: % of control where 0% means no effect; nearly all actives have a fitted effect of over 60% in size
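Promoter activation is measured as luciferase luminescence in Huh7 cells stably transfected with a Rab9 promoter–luciferase construct, following 24 h compound exposure at 37 °C and 10 min reagent incubation at ambient temperature.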
The depositor's hits bear a star; u = inconclusive; x = no result given; [ ] = another dose, or the depositor's remark. Only some compounds are listed: those with a hit (about 7.5% of all), similar ones and a draw of the others. Calls come from the whole dose curve; as a rule, active = well fitted curve in the direction sought with a large enough effect; inconclusive = small, poorly fitted or top-dose-only effect, or another doubt; inactive = no such curve, though single readings can be large; an effect the other way counts as inactive or inconclusive. Potency is the fitted concentration of half-maximal effect.

SMILES	FLuc modulator	NPC1 prom act	KinaseGlo FLuc	SMN2 splice enh	ELG1 genotoxic	Rab9 prom act
N#CCc1ccc(NC(=O)CSc2nnc(C3CC3)n2C2CC2)cc1	3.5%	0.5%	x	x	2.7%	-5.1%
O=C(COC(=O)c1ccco1)Nc1ccc(Br)cc1	9.53µM*	1.7%	9.5%	-4.8%	-1.2%	2.9%
Cc1cc(C)nc(NC(=O)c2cccc(Br)c2)n1	7.7%	-0.4%	x	x	2.0%	3.7%
CCOc1ccccc1-c1cc(C(=O)N/N=C/c2ccc3c(c2)OCO3)c2ccccc2n1	-15.8%	0.6%	-2.8%	28.7%	2.3%	1.9%
Cc1cc(Nc2cccc(C(F)(F)F)c2)nc2ccc(NC(=O)c3cccc(Cl)c3)cc12	1.9%	x	x	x	x	x
N#C/C(N)=C(/C#N)N=Cc1cccc(Cl)c1	-11.0%	-11.5%	x	x	1.0%	-1.8%
O=S(=O)(Nc1cccc(-c2cn3c(n2)SCC3)c1)c1ccc(F)cc1F	-5.1%	-1.4%	x	x	-3.9%	4.8%
Cc1ccc(-c2noc(C3CCCCC3)n2)cc1	u	3.98µM*	0.5%	22.1%	u	u
O=C(c1cc(-c2ccncc2)nc2ccccc12)N1CCN(c2ccccc2O)CC1	u	-5.3%	x	x	-17.0%	-0.3%
COCC(C)NC(=O)c1noc2c1CCc1cc(OC)ccc1-2 (stereo unspecified)	13.5µM*	3.16µM*	-4.6%	10µM*	u	2.51µM*
COc1cccc(NC(=O)c2ccc3c(c2)OCO3)c1	2.69µM*	0.501µM*	x	x	6.51µM*	0.447µM*
COc1cc(NC(=O)c2cccs2)c(C(=O)OCC(=O)c2cc(C)n(-c3ccc(F)cc3)c2C)cc1OC	9.53µM*	-0.4%	-2.3%	-9.3%	8.0%	-0.4%
Cc1ccc(NC(=O)CNC(=O)c2ccco2)cc1	u	u	x	x	16.8%	3.98µM*
CS(=O)(=O)c1ccccc1C(=O)Nc1cccc(-c2nc3ccccc3o2)c1	10.7µM*	-3.8%	x	x	-5.6%	-1.1%
CS(=O)(=O)Nc1ccccc1C(=O)OCc1cc(=O)n2nc(C3CCCCC3)sc2n1	-0.9%	x	x	x	x	x
CC(=O)N=C1SC2CS(=O)(=O)CC2N1c1ccc(-c2nc3ccc(C)cc3s2)cc1 (stereo unspecified)	9.53µM*	2.82µM*	2.6%	17.8µM*	u	0.891µM*
O=C(COc1ccc(Br)cc1)Nc1ccc(Cc2ccncc2)cc1	-15.8%	-3.6%	2.4%	-13.4%	-2.9%	-8.6%
Nc1nc(SCC(=O)N2N=C(c3ccc(Cl)cc3)CC2c2ccco2)n[nH]1 (stereo unspecified)	-2.5%	-1.4%	x	x	1.7%	-0.5%
Cc1cc2ccccc2n1CCNC(=O)c1cccs1	21.3µM*	u	-3.3%	-28.9%	u	u
O=C(N/N=C/c1ccc(OC(F)F)cc1)C1=COCCO1	8.49µM*	3.16µM*	-18.2%	11.2µM*	u	2µM*
CCCCC(=O)NS(=O)(=O)c1ccc(N=NN(CC)CC)cc1	-8.5%	-0.7%	1.6%	x	1.0%	-6.3%
CCOc1ccccc1CNC(=O)Cn1c(=O)c2cccn2c2ccc(F)cc21	10.2%	x	x	x	x	x
CC(=O)c1ccc(N2CCN(S(=O)(=O)c3ccc4[nH]c5c(c4c3)CCCC5)CC2)cc1	-0.8%	x	x	x	x	x
CC(C)C(=O)Nc1ccc(NC(=O)c2cc3ccccc3o2)cc1	u	22.4%	-1.7%	u	u	2.7%[1.84 µM]
CCCS/C(N)=N/N=C/c1cc(C)ccc1O	2.39µM*	3.16µM*	1.8%	-14.5%	6.51µM*	u
SMILES	FLuc modulator	NPC1 prom act	KinaseGlo FLuc	SMN2 splice enh	ELG1 genotoxic	Rab9 prom act
COc1ccc(OCC(=O)N/N=C2\CCCCc3ccccc32)cc1	-7.1%	-0.5%	-0.3%	-7.4%	-2.0%	-2.6%
CCOC(=O)c1c(C)[nH]c(C)c1S(=O)(=O)N1CCC(C(=O)Nc2ccc(F)cc2F)CC1	-7.9%	x	x	x	x	x
Cc1ccc(-n2c(COCC(=O)O)nc3cccnc32)cc1	-6.4%	x	x	x	x	x
COc1ccc(C(=O)Nc2ccccc2C(=O)NC(Cc2ccc(O)cc2)C(=O)NNC(=O)c2ccccc2Cl)cc1 (stereo unspecified)	13.5µM*	2.0%	1.4%	-10.7%	-1.5%	-3.7%
COC(=O)[C@@H]1C[C@@]2(O)[C@@H](O)[C@@H](O)[C@@H](O)C[C@H]2N1Cc1cc(F)ccc1F	x	x	-7.1%	-2.6%	x	x
NC[C@](O)(CS(=O)(=O)O)c1ccc(Cl)cc1	x	x	5.2%	x	x	x
CC1CCN(C2=NC(=O)/C(=C/c3cccc(O)c3)S2)CC1	u	-5.8%	x	x	11.7%	-5.6%
NC(=O)COC(=O)c1ccc2noc(-c3ccccc3)c2c1	-8.7%	3.98µM*	x	x	13.5%	29.2%
Cc1ccc(NN2C(=O)C=C(c3ccc(Cl)cc3)C2=O)cc1	-10.4%	-0.2%	-0.2%	3.6%	15.4%	-1.1%
C=CCn1c(COc2ccccc2OC)nc2ccccc21	u	11.6%	x	x	1.4%	-3.1%
CC(C)NC(=S)N/N=C/c1sc(N2CCCCC2)nc1-c1cccs1	3.01µM*	-4.3%	-4.1%	-15.2%	8.8%	13.2%
COc1ccc(N2CCOCC2)c(NC(=O)c2ccc3c(c2)OCO3)c1	-15.3%	-2.3%	x	x	6.5%	-1.3%
Cc1cc(C)cc(OC(=O)CCN2C(=O)c3ccccc3C2=O)c1	-0.2%	-2.2%	1.0%	-2.0%	0.8%	0.5%
Cc1c(OC(C)C(=O)NCCCn2ccnc2)ccc2c3c(c(=O)oc12)CCC3 (stereo unspecified)	1.1%	0.3%	x	x	4.0%	-0.3%
CCC(C)NC(=O)Cn1c(COc2ccc(Cl)cc2Cl)nc2ccccc21 (stereo unspecified)	6.01µM*	23.8%	-1.5%	22.4µM*	u	u
COc1ccc(N=NC2C(=O)N(c3ccccc3)N=C2C)cc1 (stereo unspecified)	19µM*	19.5%	x	x	-1.8%	0.5%
COCOc1cc(OC)ccc1C(=O)/C=C/c1ccc2c(c1)OCO2	x	x	-5.8%	11.6%	x	x
CCOC(=O)N1CCN(C(=O)c2cn(C)c3ccc(S(=O)(=O)N(C)C4CCCCC4)cc3c2=O)CC1	1.0%	-4.9%	x	x	1.6%	-4.1%
O=C(COc1ccc(Cc2ccccc2)cc1)c1ccc(F)cc1	8.49µM*	26.7%	-0.4%	2.9%	9.1%	23.9%
CCC(NC(=O)c1cc(COc2ccc(OC)cc2Cl)on1)c1ccncc1 (stereo unspecified)	12µM*	24.7%	x	x	15.8%	u
COc1ccc(C(C)=O)cc1COC(=O)c1cnc(C)cn1	-1.9%	-3.6%	-3.3%	2.24µM*	2.3%	-3.4%
O=C1C(Cl)=C(NC2CCCCC2)C(=O)N1c1ccc(Cl)cc1	4.78µM*	13.9%	-0.7%	u	u	17.8%
CCOc1ccc(-c2cc3c(=O)n(CC(=O)Nc4c(C)cccc4C)ccn3n2)cc1	-2.9%	x	x	x	x	x
Oc1ccc(N=Nc2ccccc2)cc1	9.53µM*	u	x	x	u	17.9%
CCS(=O)(=O)N1CCC(c2nc(-c3ccc(C(F)(F)F)cc3)no2)CC1	1.6%	-14.8%	-0.5%	-47.2%	-11.9%	-18.5%
O=C(N/N=C/c1sc(N2CCCCC2)nc1-c1cccs1)C1CC1	u	5.1%	-2.6%	18.0%	0.1%	13.0%
Cc1cccc(NC(=O)C(=O)NCC2CCCN2S(=O)(=O)c2ccccc2)c1 (stereo unspecified)	-19.6%	11.0%	x	x	u	-2.8%
